The list is not random: actives were taken first. Their share in the collection is about 2%.
Abeta yeast res: qHTS for compounds that reverse cellular toxicity of Amyloid beta (A-beta) peptide in yeast: Primary Screen | Potency, µM (highest dose often 46.1 µM), hits mostly activators | AID 1347071, 2019 | 410,000 compounds, 0.063% hits | yeast expressing A-beta42, growth rescue, OD600, 48 h; response scale: 0% DMSO, 100% iron-clioquinol control; further: potency means the concentration at half of the fitted maximal effect; nearly all actives have a fitted effect of over 55% in size
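Yeast growth medium received pinned compounds, then yeast cells expressing toxic A-beta were added; plates incubated at 30 C for 48 hr. Growth read as absorbance at 600 nm, normalized to DMSO and equimolar FeCl3 plus clioquinol controls.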
TDP-43 yeast inh: qHTS of TDP-43 Inhibitors | TDP-43 expressing yeast growth rescue, BacTiter-Glo, 24 h | 410,000 compounds, 1.8% hits | Potency, µM (top dose mostly 46.1 µM), for inactives: at the highest dose growth rescue (activation), actives largely listed as activators | AID 652104, 2013; further: potency means the concentration at half of the fitted maximal effect; % of control where 0% means no effect; nearly all actives have a fitted effect of over 50% in size
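Luminescence from BacTiter-Glo reports growth of TDP-43-expressing yeast after 24 hr at 30 deg C with compound. Cells were raffinose-pregrown to mid-log, then seeded in galactose medium at OD600=0.02.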
IDH1 R132H inh: qHTS for Inhibitors of mutant isocitrate dehydrogenase 1 (IDH1): qHTS; IDH1-R132H enzyme, NADPH consumption, diaphorase/resazurin fluorescence; Isocitrate dehydrogenase [NADP] cytoplasmic (Homo sapiens), O75874; Potency, µM (doses to about 76.6 µM), without a hit: top-dose activity change, negative = inhibition, actives largely listed as inhibitors; 390,000 compounds, 0.093% hits; further: potency means the concentration at half of the fitted maximal effect; on the % scale 0 is the no-effect control and ±100 the full control effect; nearly all actives have a fitted effect of over 65% in size
Target sequence (O75874 whole entry R132H, stated change not applied): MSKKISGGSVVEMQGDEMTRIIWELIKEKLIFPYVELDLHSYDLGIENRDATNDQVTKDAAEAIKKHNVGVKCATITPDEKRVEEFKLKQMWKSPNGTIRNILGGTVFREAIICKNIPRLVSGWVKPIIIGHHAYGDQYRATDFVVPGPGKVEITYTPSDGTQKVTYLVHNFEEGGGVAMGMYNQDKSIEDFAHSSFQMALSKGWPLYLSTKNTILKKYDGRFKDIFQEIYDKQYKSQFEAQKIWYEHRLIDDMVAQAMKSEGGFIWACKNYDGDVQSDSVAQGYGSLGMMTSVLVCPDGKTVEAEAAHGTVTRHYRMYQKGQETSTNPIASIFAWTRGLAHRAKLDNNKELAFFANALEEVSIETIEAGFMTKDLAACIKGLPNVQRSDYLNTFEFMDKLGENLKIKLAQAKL
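IDH1-R132H (0.5 ug/mL dispensed) in pH 7.5 Tris buffer was preincubated 30 min with compound, then given a substrate mix of 0.016 mM NADPH and 2 mM alpha-KG for 80 min at room temperature; remaining NADPH was read by diaphorase/resazurin fluorescence.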
FUS suppressor: qHTS for Suppressors of FUS Proteinopathy: Primary screen using FUS-linked yeast assay. AID 1347120, 2019. S. cerevisiae FUS-expressing, growth rescue, OD600, 24 h. 390,000 compounds, 0.24% hits. Potency, µM (titrated, usually from 76.6 µM), actives largely listed as activators;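 further: potency means the concentration at half of the fitted maximal effect; plate controls were DMSO vehicle for no effect and reference control for full effect; nearly all actives have a fitted effect of over 55% in size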
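Yeast expressing FUS under galactose induction, OD 0.005 in 2% galactose medium; compounds in a dilution series, 24 h at 30C. Growth rescue by absorbance at 600 nm; CP55940 positive control, DMSO negative.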
aSyn rescue: qHTS of alpha-syn Inhibitors. AID 652106, 2013. 370,000 compounds, 0.14% hits. Yeast expressing alpha-synuclein, growth rescue, BacTiter-Glo, 24 h. Potency, µM (doses to about 46.1 µM), inactives show at the highest dose growth rescue (activation), most hits filed as activators; further: potency means the concentration at half of the fitted maximal effect; % of control where 0% means no effect; nearly all actives have a fitted effect of over 65% in size
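Rescue of yeast growth: cells expressing toxic alpha-synuclein, induced in galactose at OD600 0.02, incubated with compound 24 h at 30 C. ATP luminescence quantified growth; inhibitors of toxicity appear as activators.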
LDHA block: qHTS assay for inhibitors of human lactate dehydrogenase. purified LDHA, NADH/diaphorase-resazurin fluorescence; hits give low values. activity change, % (values are at about 110 or 230 µM). 480,000 compounds, 0.15% hits. AID 1347041, 2019; in the data active means activity change below about -30%; inconclusive means mostly about -25% to -30%;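 further: plate controls were DMSO wells for no effect and wells without enzyme for full effect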
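Human LDH5 at 2 nM final in Tris HCl pH 7.4 with 0.06 mM NADH and 0.2 mM pyruvate, reacted 5 minutes at room temperature. Remaining NADH coupled via diaphorase/resazurin; resorufin fluorescence read at 0 and 20 minutes, normalized to enzyme-free and DMSO wells.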
* marks the source's active call; other numbers are inactive results; i = inactive; ? = inconclusive; . = not tested or not shown; [ ] = dose if it differs, or a comment. Unless noted, the call rests on the fitted dose curve; in most records, active means well fitted curve in the direction sought with a large enough effect; inconclusive means small, poorly fitted or top-dose-only effect, or another doubt; inactive means no such curve, though single readings can be large; an effect the other way counts as inactive or inconclusive.

SMILES	Abeta yeast res	TDP-43 yeast inh	IDH1 R132H inh	FUS suppressor	aSyn rescue	LDHA block
N#Cc1ccc(COC(=O)c2ccc(N3CCOCC3)nc2)c(F)c1	.	.	.	.	.	11
N#Cc1nc(Cc2ccccc2)oc1NCc1cccnc1	i	-3%	-1%	i	-1%	-5
CC(C)N(C(=O)[C@H]1CC(CC(=O)NCCC2=CCCCC2)C(=O)N2CCc3c([nH]c4ccccc34)[C@]12C)C(C)C (stereo not given in full)	i	35µM*	-8%	?	?	-2
CN(C(=O)c1ccc2ccccc2n1)C1CCN(Cc2ccncc2)CC1	.	.	.	.	.	4
CCCOc1ccc(CSCCNC(=S)Nc2ccccc2)cc1	?	24%	4%	i	-3%	2
CCCCn1c(CN2CCN(c3cccc(Cl)c3)CC2)nc2c1c(=O)n(C)c(=O)n2C	i	20µM*	10%	i	2%	1
Cc1nc(Nc2ccccc2)sc1C(=O)c1ccccc1	i	-15%[1.82 µM]	-5%	i	-7%	-2
COC(=O)c1ccc2nc(-c3ccc(C)cc3)c(Cc3ccccc3OC)n2c1	i	-8%	.	i	-5%	1
Cn1nc(-c2ccc(OCC(=O)Nc3ccccc3)cc2)c2ccccc2c1=O	i	16µM*	3%	i	.	4
O=C(Nc1nnc(-c2ccco2)o1)c1ccc(Cl)s1	i	?	4%	i	7%	1
Oc1ccccc1-c1cc(-c2ccccc2)n[nH]1	i	?	20%	i	-6%	-1
Cc1nc2sccn2c1-c1csc(Nc2cccc(Cl)c2C)n1	.	.	.	.	.	12
CC(=O)Nc1ccc(C=NNC(=O)c2ccc(NS(=O)(=O)c3cccs3)cc2)cc1	i	-23%	4%	i	0%	-33*
OC[C@@H]1CN(Cc2ccc(Cl)cc2)C[C@H](n2cnc3c(N4CCOCC4)ncnc32)O1	i	14%	.	i	0%	-2
COc1cccc(C2CC(=O)Nc3nc(N)sc32)c1OCC(C)C (stereo not given)	.	.	.	.	.	96
CCCCCCNC(=S)Nc1cccc(Cl)c1	.	.	.	.	.	3
Brc1ccc(OCc2nnnn2-c2ccccc2)cc1	i	22µM*	5%	i	-9%	2
COc1ccc(/C(N)=N/OC(=O)c2ccco2)cc1	i	18µM*	3%	i	-17%	1
Cc1ccc(NC(=O)C(c2ccc(Cl)cc2)C(C)C)cc1F (stereo not given)	.	.	.	.	.	9
COc1cc2ncc(S(=O)(=O)c3ccccc3)c(N3CCCC(C)C3)c2cc1OC (stereo not given)	i	28µM*	?	?	-1%	0
COCCNC(=O)[C@@H]1CSC2c3ccc(OC)c(OC)c3C(=O)N21 (stereo not given in full)	i	2.8µM*	-7%	i	-4%	-5
NC(=S)Cc1ccccc1Cl	i	9%	5%	i	14%	-7
COc1ccccc1CNC(=O)CSc1nc(-c2ccccc2)cn1N	i	18%	-5%	i	-9%	-4
Cc1cccc(NC2=C(Cl)C(=O)OC2OC(C)C)c1 (stereo not given)	i	13µM*	-18%	i	1%	-10
O=C(CCc1c[nH]c2ccccc12)OCc1ccc(Br)cc1	i	13µM*	2%	i	3%	-1
COc1cccc(C(=O)Nc2cccc(-c3ccccc3)c2)c1	i	18µM*	-2%	i	-1%	-2
CC(C)c1ccc(Nc2n[nH]c(=S)s2)cc1	i	14µM*	.	i	-1%	-13
NS(=O)(=O)c1ccc(N/N=C2/CCc3ccccc32)c([N+](=O)[O-])c1	.	.	.	.	.	12
COc1ccccc1-c1nc(-c2ccncc2)no1	i	11µM*	3%	i	.	0

Screening data: PubChem, National Center for Advancing Translational Sciences (NCATS)
